# dFosB act = enhances mouse delta FosB homodimer DNA binding; P13346; purified delta FosB, TAMRA-CDK5 oligo fluorescence polarization; percent of positive-control signal above neutral wells; activation, % at 25 µM; actives 0.99% (n = 340,000);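 active = mean activation above about 17%, with every replicate also reaching it, limit read from the data, passing the limit was not always enough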
# Target sequence (P13346 whole entry, looked up): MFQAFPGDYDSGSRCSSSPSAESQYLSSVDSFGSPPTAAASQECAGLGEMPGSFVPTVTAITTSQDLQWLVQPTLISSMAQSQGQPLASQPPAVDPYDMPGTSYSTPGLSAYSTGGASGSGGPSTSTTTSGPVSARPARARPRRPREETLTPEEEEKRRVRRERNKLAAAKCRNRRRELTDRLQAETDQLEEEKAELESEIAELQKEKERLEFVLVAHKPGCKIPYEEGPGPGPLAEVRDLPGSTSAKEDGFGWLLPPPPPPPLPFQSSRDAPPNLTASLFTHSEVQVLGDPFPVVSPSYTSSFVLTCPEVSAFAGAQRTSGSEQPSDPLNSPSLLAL
# PvdQ inh = P. aeruginosa PvdQ acylase inhibition; actives 0.063% (n = 340,000); inhibition, % at 10 µM; purified PvdQ acylase, fluorescence plate reader; in the data active = inhibition above about 30%, passing the limit was not always enough;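 also: 0% = vehicle neutral wells and 100% = reference inhibitor wells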
# PglD DTNB = blocks C. jejuni PglD acetyltransferase activity | purified PglD enzyme, DTNB colorimetric CoA detection | inhibition, % at 12.5 µM | actives 0.098% (n = 360,000); in the data active = inhibition above about 16%, passing the limit was not always enough
# SIRT5 block = blocks human SIRT5 desuccinylation of peptide; Purified SirT5, succinyl-peptide AMC, trypsin-coupled fluorescence; actives 1.1% (n = 330,000); Q9NXA8; AID 652115; inhibition, % at 15 µM; in the data active = inhibition above about 15%
# CDK5 inh = inhibitors of human CDK5/p35 kinase. Q00535+Q15078. Recombinant CDK5/p35, ADP-Glo luminescence, 60 min. inhibition, % at 10 µM. actives 0.01% (n = 330,000). AID 488839;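 active = highest replicate inhibition of at least 50% and at least 75% of replicates reaching 50%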;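 also: plate controls were DMSO neutral control for no effect and GW8510 at 10 µM for full effect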
# FGF22 binding = binders of recombinant human FGF22 by thermal shift; Q9HCT0; SYPRO orange fluorescence; percent of sucrose octasulfate shift, DMSO zero; activity (Tm shift, normalised), % at 9.99 µM; actives 1.5% (n = 340,000);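 active = mean Tm shift, scaled 0 neutral to 100 positive control, at about 1.3% or above, every replicate too, limit read from the data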
# Target sequence (Q9HCT0 whole entry, looked up): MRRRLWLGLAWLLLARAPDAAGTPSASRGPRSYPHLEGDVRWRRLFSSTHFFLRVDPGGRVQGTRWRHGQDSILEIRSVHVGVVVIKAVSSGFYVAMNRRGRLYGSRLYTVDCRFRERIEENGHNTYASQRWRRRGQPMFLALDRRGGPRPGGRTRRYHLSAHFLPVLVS
# The depositor's hits bear a star; ? = inconclusive; · = no result given; ! = not active in a repeat. An excerpt weighted towards active compounds, which were near 2.8% of everything screened.
SMILES,dFosB act,PvdQ inh,PglD DTNB,SIRT5 block,CDK5 inh,FGF22 binding
COc1ccc(/C=N/Nc2cc(C)nc3ccc(Br)cc23)cc1,62*,-5,-8,-3,0,-1
CO[C@@H]1CN(C)C(=O)c2ccc(NC(=O)C3CC3)cc2OC[C@@H](C)N(C(=O)CN2CCOCC2)C[C@@H]1C,·,·,4,0,·,0
CCOC(=O)C1CCN(CC(C)(C)NS(=O)(=O)c2ccc(C)cc2)CC1,-8,10,-2,-2,6,0
COc1ccc(S(=O)(=O)Nc2ccc3c(c2)C(=O)N([C@H](C)CO)C[C@@H](C)[C@@H](CN(C)Cc2ccccc2)OCCCC[C@@H](C)O3)cc1,·,·,-3,·,·,0
O=C(C[C@@H]1C=C[C@@H](NC(=O)Cc2cccnc2)[C@@H](CO)O1)Nc1ccc(-c2ccccc2)cc1,·,·,·,-4,·,0
COc1ccc(CC(=O)N2CCC(c3ccccc3)C2)cc1 (stereo not drawn),-4,-1,·,-3,-2,44*
Cc1nn(C)c(C)c1CCC(=O)O,11,1,4,-3,0,0
CN(C)C(/C=C/Nc1ccc(Br)cc1)=C(C#N)C#N,-1,-9,·,-3,1,43*
O=C(NCC1CCCCC1)[C@H]1[C@H](CO)[C@H]2Cn3c(cccc3=O)[C@@H]1N2CCc1ccccc1,·,·,1,18*,·,0
Cc1cc2c(c(=O)o1)[C@@]1(C(=O)N(C)c3ccc([N+](=O)[O-])cc31)C1=C(CCCC1=O)O2,·,·,·,·,·,41
CC(=O)N1CCCCN2[C@H](CO)[C@@H](c3ccc(Br)cc3)[C@@H]2C1,·,·,6,0,·,1
Cn1c(-c2ccccc2)cccc1=O,2,-15,-1,·,0,·
Cc1ccc(NC(=O)c2nnn(CC(=O)Nc3ccccc3)c2N)cc1C,0,-12,7,·,-7,·
C[C@@H]1CCCCO[C@H](CN(C)C(=O)CCCN(C)C)[C@@H](C)CN([C@H](C)CO)C(=O)c2cc(NC(=O)CCC(F)(F)F)ccc2O1,·,·,-3,0,·,1.5*
COCC(=O)NC[C@@H]1[C@@H](c2ccc(C3=CCCC3)cc2)[C@H](CO)N1C(C)=O,·,·,-3,·,·,·
CN(C)CC(=O)Nc1ccc2c(c1)[C@@H]1C[C@@H](CC(=O)N3CCCCC3)O[C@H](CO)[C@@H]1O2,·,·,-6,·,·,·
COc1ccc2[nH]cc(CCNC(=O)Cn3cc(C)c(=O)[nH]c3=O)c2c1,-6,-14,-6,·,0,43*
Nc1nc(SCc2ccc(Br)cc2)[nH]c(=O)c1-c1ccccc1,3,11,-4,-4,2,43*
C=CCN1C(=O)/C(=C\C=C2\N(C)c3ccccc3C2(C)C)SC1=S,-4,-7,·,-1,1,44*
Cc1nnc(SCC(=O)Nc2ncc3c(n2)CC(c2ccccc2)CC3=O)s1 (stereo not drawn),-11,12,-1,28*,1,·
COc1cccc(S(=O)(=O)N2CC[C@@H]3[C@H]2c2cc(C#Cc4cccnc4)ccc2N[C@@H]3CO)c1,·,·,1,6,·,0
COc1ccc(C2NCCc3c2[nH]c2ccccc32)cc1COc1ccc(F)cc1 (stereo not drawn),62*,39*,·,-4,-2,0
CCCN(CCC)Cc1c(C(=O)N/N=C/C(C)=C\c2ccccc2)nnn1-c1nonc1N,-5,-7,0,16*,1,0
O=C(O)CC1S/C(=N/N=C/C=C/c2ccccc2)NC1=O (stereo not drawn),3,?,11,12,0,0
COc1ccc(N2CC(NC(=O)N3CCc4ccccc43)CC2=O)cc1OC (stereo not drawn),0,3,-1,20*,-1,0
SMILES,dFosB act,PvdQ inh,PglD DTNB,SIRT5 block,CDK5 inh,FGF22 binding
O=c1nccc(N/N=C/c2ccccc2)[nH]1,-18,-14,5,24*,4,0
C/C(=N\NC(=O)c1cccnc1)c1cc2ccccc2o1,-13,-3,·,-2,2,43*
CCCOc1ccc(-c2c(C(=O)N/N=C/c3ccsc3)nnn2-c2nonc2N)cc1,20*,-12,-2,-7,-1,0
O=C(N/N=C/c1sc(N2CCOCC2)nc1-c1ccccc1)c1ccccc1O,-2,-2,-2,·,-1,·
Cc1ccc(C(C)(C)C)c(OCCCn2ccnc2)c1,-5,-7,·,-2,1,0
COc1ccc(S(=O)(=O)c2nnn(-c3cccc(OC)c3)c2N)cc1,-2,-11,·,-2,0,0
O=C(Nc1ccccc1F)N1CC(=O)N2[C@@H](CO)[C@H](c3ccc(C#Cc4ccccc4)cc3)[C@@H]2C1,·,·,·,3,·,·
CN1C(=O)c2cc(NC(=O)C3CCOCC3)ccc2OC[C@@H]2O[C@H](CC(=O)NCC3CC3)CC[C@@H]21,·,·,-2,3,·,0
O=[N+]([O-])c1ccc(Nc2ccc(F)cc2)nc1,-4,1,·,·,-1,·
COc1cc(NC(=O)CSc2nncn2C)c(C)cc1[N+](=O)[O-],8,11,-4,-4,1,43*
CCc1ccc(OCCCC(=O)NCc2ccco2)cc1,-1,-12,·,2,1,44*
C[C@H]1CN([C@@H](C)CO)S(=O)(=O)c2ccc(/C=C/c3ccccc3)cc2O[C@H]1CN(C)Cc1ccc(C(=O)O)cc1,·,·,-1,19*,·,0
Cc1cccn2c(=O)c(C=O)c(Sc3ncccn3)nc12,6,3,·,-1,-2,43*
COCCN(C)C(=O)CC1C(=O)NCCN1CC(c1ccccc1)c1ccccc1 (stereo not drawn),-1,-16,·,1,-1,44*
CCN(CC(=O)Nc1c(F)cccc1F)C(=O)CCc1nc2ccccc2c(=O)[nH]1,-11,-10,·,-2,1,0
Cc1c(N2C(=O)C(=O)/C(=C(/O)c3ccc(Br)cc3)C2c2cccnc2)c(=O)n(-c2ccccc2)n1C (stereo not drawn),0,-10,·,-1,0,44*
Cc1ccc(S(=O)(=O)N(C)C[C@@H]2OCc3ccccc3-c3c(n(C)c4ccccc34)C(=O)N([C@H](C)CO)C[C@@H]2C)cc1,·,·,·,18*!,·,0
O=C(O)[C@H]1[C@H](CO)[C@H]2Cn3c(ccc(-c4cncnc4)c3=O)[C@H]2N1C(=O)C1CCCC1,·,·,·,-12,·,·
COc1ccc(NC(=O)Nc2ccc3c(c2)C(=O)N([C@H](C)CO)C[C@H](C)[C@@H](CN(C)C(=O)CCC(F)(F)F)OCCCC[C@H](C)O3)cc1,·,·,5,·,·,1
Nc1cc2c(cc1Cl)-c1ccccc1C2=NO,-3,-5,-2,24*,11,0

# Compound activity: PubChem BioAssay, Broad Institute
